# Test results taken from the supplement of paper PMC10646978.
# ± gives the standard deviation.
# How the values were obtained:
# Conditions in all cases: modulator concentration 10 µM
# [1] = test system: RAW-Dual (murine macrophage reporter line); assay: NF-kB reporter (SEAP) activity fold change vs agonist alone; higher = enhanced NF-kB activity
# Method in brief: (§1)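 RAW-Dual murine macrophage reporter cells were plated at 50 000 per well in 384-well plates, pin-transferred compound to 10 μM final, and pre-incubated for 1 hour at 37 °C before a PRR agonist was added and the cells incubated overnight. NF-κB activity was read from supernatant SEAP with QUANTI-Blue at 620 nm absorbance, and IRF activity from Lucia luciferase with QUANTI-Luc by luminescence. Each signal was expressed as fold change by dividing by the mean agonist-only control on the same plate. Two replicate plates were averaged, with errors obtained by propagation.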
# [2] = test system: RAW-Dual (murine macrophage reporter line); assay: IRF reporter (Lucia luciferase) activity fold change vs agonist alone; higher = enhanced IRF activity
# Method in brief: as §1
# [3] = test system: RAW-Dual (murine macrophage reporter line); assay: viability score (confluency relative to resting cells, overnight) (fraction); higher = more viable, active = viable (0.7 or more)
# Method in brief: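 RAW-Dual macrophages in 384-well plates were treated overnight with compound at 10 μM final. IncuCyte imaging recorded confluency, and IncuCyte software built two confluency masks across every imaged well. The viability score expresses confluency relative to resting cells and was judged against a cutoff, which a compound met only if both masks exceeded 70% of resting cells.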
# [4] = agonist: CpG ODN 1826 0.5 ug/mL
Compound,"NF-kB reporter [1, 4]",NF-kB reporter ([1]; agonist: LPS 0.1 ug/mL),NF-kB reporter ([1]; agonist: MPLA […]),IRF reporter ([2]; agonist: 3'3'-cGAMP 10 ug/mL),IRF reporter ([2]; agonist: LPS 0.1 ug/mL),IRF reporter ([2]; agonist: MPLA […]),viability score [3]
Cc1cc(NC(=O)CC(C)C)ccc1N1CCCCC1=O,1.03 ± 0.097,1.03 ± 0.085,0.936 ± 0.11,1 ± 0.065,1.23 ± 0.11,1.14 ± 0.32,1.01 (active)
Cc1cc(OC2CN(C(=O)CSCc3ccccc3)C2)cc(=O)n1C1CC1,1.12 ± 0.056,1.07 ± 0.085,0.994 ± 0.05,0.658 ± 0.034,0.986 ± 0.086,1.11 ± 0.31,1 (active)
CCOC(=O)C1=C(C)N(c2ccc(OC)cc2)C(=O)C1=Cc1ccc(C(C)C)cc1,0.903 ± 0.067,1.01 ± 0.083,0.804 ± 0.1,0.883 ± 0.03,1.36 ± 0.21,1.33 ± 0.12,0.997 (active)
COc1ccc(CNC(=O)c2cnc3n(c2=O)CCS3)cc1,1.21 ± 0.29,1.04 ± 0.055,2.54 ± 1.4,0.934 ± 0.038,1.1 ± 0.15,1.25 ± 0.19,1 (active)
Br.COc1ccc2c3c1O[C@H]1C[C@@H](O)C=C[C@@]31CCN(C)C2,0.95 ± 0.071,1.03 ± 0.052,0.947 ± 0.024,0.912 ± 0.08,0.995 ± 0.042,1.11 ± 0.14,1.01 (active)
COC1(C)CCC2OC2(C)CCC2C1CC2(C)C (centres undefined),1.31 ± 0.31,1.06 ± 0.053,1.04 ± 0.12,1.03 ± 0.041,1.28 ± 0.15,1.17 ± 0.13,0.87 (active)
c1ccc(CC(=NNc2ccccc2)c2ccc(-c3ccccc3)cc2)cc1,0.855 ± 0.091,0.879 ± 0.069,1.07 ± 0.11,0.657 ± 0.028,1.3 ± 0.2,1.35 ± 0.28,1.03 (active)
CN(C)CC#CCNC(=O)Nc1ccc(C(F)(F)F)cc1,0.935 ± 0.33,0.899 ± 0.045,0.874 ± 0.058,0.425 ± 0.016,1.06 ± 0.22,1.22 ± 0.13,1 (active)
COc1cc2nc(N3CCN(C(=O)C4COc5ccccc5O4)CC3)nc(N)c2cc1OC.CS(=O)(=O)O (centres undefined),0.103 ± 0.014,1.29 ± 0.2,1.2 ± 0.082,0.273 ± 0.017,1.44 ± 0.33,1.97 ± 0.15,0.914 (active)
O=c1c2c([nH]c3c(-c4cccc5ccccc45)cnn13)CCCC2,1.02 ± 0.095,1.07 ± 0.067,0.913 ± 0.062,0.987 ± 0.027,1.47 ± 0.23,1.09 ± 0.2,1.01 (active)
CN(C)c1ccc(C2N(C)c3ccccc3N2C)cc1,1.2 ± 0.19,1.69 ± 0.13,2.19 ± 0.2,0.939 ± 0.031,1.88 ± 0.23,1.94 ± 0.25,0.858 (active)
COc1ccc(OC)c(Nc2nc(-c3c(C)nc4ccccn34)cs2)c1,1.35 ± 0.22,1.45 ± 0.12,1.58 ± 0.13,0.241 ± 0.0091,1.25 ± 0.22,1.53 ± 0.24,0.967 (active)
Cc1c(Cl)ccc2c1NC(C(=O)O)C1CC=CC21 (centres undefined),0.814 ± 0.045,1.05 ± 0.092,0.755 ± 0.063,0.615 ± 0.034,1.19 ± 0.091,1.13 ± 0.099,0.994 (active)
COc1ccc(-c2cc(CNC(=O)C3CCC3)no2)cc1,1.15 ± 0.075,1.02 ± 0.1,0.934 ± 0.034,0.877 ± 0.052,1.06 ± 0.086,0.986 ± 0.23,0.995 (active)
CC(C)NCC(O)COc1ccccc1C(C)(C)C.Cl (centres undefined),0.857 ± 0.063,1.02 ± 0.098,1.15 ± 0.03,0.796 ± 0.029,1.02 ± 0.084,0.952 ± 0.17,0.922 (active)
Brc1ccc(Cn2c(CN3CCCC3)nc3ccccc32)cc1,0.679 ± 0.17,1.05 ± 0.092,1.07 ± 0.08,0.775 ± 0.029,1.12 ± 0.18,1.16 ± 0.22,0.957 (active)
c1ccc(CSc2nnc(-c3cccnc3)o2)nc1,0.986 ± 0.056,1.09 ± 0.084,1 ± 0.074,0.992 ± 0.036,0.95 ± 0.13,0.858 ± 0.33,1 (active)
Clc1ccc(-c2nc(N3CCCCC3)nc3ccccc23)cc1,0.444 ± 0.033,0.975 ± 0.051,1.09 ± 0.041,0.839 ± 0.047,0.953 ± 0.073,1.39 ± 0.12,0.993 (active)
COc1c(C)c2c(c(O)c1C/C=C(\C)CCC(=O)OCCN1CCOCC1)C(=O)OC2,0.66 ± 0.12,0.222 ± 0.02,0.517 ± 0.047,0.608 ± 0.049,1.28 ± 0.13,1.24 ± 0.13,0.813 (active)
COC12C(COC(N)=O)C3=C(C(=O)C(C)=C(N)C3=O)N1CC1NC12 (centres undefined),1.35 ± 0.12,0.967 ± 0.083,1.18 ± 0.13,1.09 ± 0.075,1.32 ± 0.18,1.41 ± 0.28,0.969 (active)
CC(C)Sc1ccc(CC(=O)Nc2cnoc2)cc1,0.869 ± 0.044,1.01 ± 0.09,1.15 ± 0.095,0.848 ± 0.051,1.01 ± 0.24,1.1 ± 0.4,0.912 (active)
O=C(O)/C=C/c1ccc(Cn2ccnc2)cc1,0.812 ± 0.079,0.873 ± 0.05,1.07 ± 0.093,1.02 ± 0.062,1.16 ± 0.067,1.13 ± 0.12,1.01 (active)
COc1ccc(C)c2sc(=NC(=O)c3ccccc3)n(C)c12,1.16 ± 0.11,1.17 ± 0.06,2.25 ± 0.073,0.904 ± 0.05,0.969 ± 0.15,2.01 ± 0.31,0.99 (active)
COCCOC(=O)C1=C(C)NC(C)=C(C(=O)OC/C=C/c2ccccc2)C1c1cccc([N+](=O)[O-])c1 (centres undefined),0.743 ± 0.078,0.787 ± 0.037,0.938 ± 0.09,1 ± 0.057,1.18 ± 0.088,1.17 ± 0.1,1.01 (active)
N=C1NC(=O)C(=Cc2ccc(-c3ccc(F)cc3)o2)S1,0.507 ± 0.047,0.632 ± 0.042,0.964 ± 0.043,1.02 ± 0.17,0.989 ± 0.15,0.798 ± 0.13,1 (active)
COC(=O)c1ccc(N2C(=O)c3ccc(Oc4cccc([N+](=O)[O-])c4)cc3C2=O)cc1,0.969 ± 0.085,0.923 ± 0.079,1.06 ± 0.11,0.994 ± 0.031,1.33 ± 0.17,1.71 ± 0.19,1.02 (active)
CCNc1cc(C)nc(Nc2ccc(NC(=O)c3ccc(OC)c(OC)c3)cc2)n1,0.118 ± 0.0094,1.32 ± 0.11,1.74 ± 0.17,0.72 ± 0.023,1.19 ± 0.18,1.29 ± 0.27,0.977 (active)
